Laboratory results: the supplement of paper PMC6555819

Legend:
Assay in all cases: PBM binding z-score (relative to random genomic background probes); higher = stronger binding; sequences stand for … in GC…GCGATTGACAGCGTAGAATGAAGG
[1] = system: FXR:RXRa (NR concentration 270 nM, RXRa partner concentration 90 nM)
Procedure, shortened: (§1)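 Scanned fluorescence from custom Agilent 4×180K protein-binding microarrays was regression-normalized. Binding z-scores use random background probes as reference. Ligand-free nuclear receptor dimers were incubated on the arrays for 1 h and detected with antibodies against each partner (one per run).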

[2] = system: LXRa:RXRa (NR concentration 270 nM, RXRa partner concentration 90 nM)
Procedure, shortened: as §1

[3] = system: LXRa homodimer (NR concentration 270 nM)
Procedure, shortened: as §1

[4] = system: LXRb homodimer (NR concentration 270 nM)
Procedure, shortened: as §1

[5] = system: PPARa:RXRa (NR concentration 270 nM, RXRa partner concentration 90 nM)
Procedure, shortened: as §1

[6] = system: PPARg:RXRa (NR concentration 180 nM, RXRa partner concentration 90 nM)
Procedure, shortened: as §1

[7] = system: PPARg:RXRa 270nM:90nM, anti-RXR (NR concentration 270 nM, RXRa partner concentration 90 nM)
Procedure, shortened: as §1

[8] = system: PPARg:RXRa 30nM:10nM, anti-RXR (NR concentration 30 nM, RXRa partner concentration 10 nM)
Procedure, shortened: as §1

[9] = system: PPARg:RXRa 90nM:30nM, anti-RXR (NR concentration 90 nM, RXRa partner concentration 30 nM)
Procedure, shortened: as §1

[10] = system: PPARg:RXRa DBDmut IVT, anti-RXR (DBD mutation: RXRa K156A/R161A, NR concentration 270 nM, RXRa partner concentration 90 nM)
Procedure, shortened: as §1

[11] = system: PPARg:RXRa IVT, anti-PPARg (NR concentration 270 nM, RXRa partner concentration 90 nM)
Procedure, shortened: as §1

[12] = system: PPARg DBDmut:RXRa IVT, anti-PPARg (DBD mutation: PPARg1 K132A/R137A, NR concentration 270 nM, RXRa partner concentration 90 nM)
Procedure, shortened: as §1

[13] = system: PPARg DBDmut IVT, anti-PPARg (DBD mutation: PPARg1 K132A/R137A, NR concentration 270 nM)
Procedure, shortened: as §1

[14] = system: PPARg homodimer (NR concentration 180 nM)
Procedure, shortened: as §1

[15] = system: PXR:RXRa (NR concentration 270 nM, RXRa partner concentration 90 nM)
Procedure, shortened: as §1

[16] = system: PXR homodimer (NR concentration 270 nM)
Procedure, shortened: as §1

[17] = system: RARa:RXR (NR concentration 270 nM, RXRa partner concentration 90 nM)
Procedure, shortened: as §1

[18] = system: RARa homodimer (NR concentration 270 nM)
Procedure, shortened: as §1

[19] = system: RARb:RXRa (NR concentration 270 nM, RXRa partner concentration 90 nM)
Procedure, shortened: as §1

TCTAGTTCGTCACGGAGGTCACACACGACGGGTA gave a PBM binding z-score [1] of 3.69, a PBM binding z-score [2] of 3.72 and a PBM binding z-score [3] of 2.25. The PBM binding z-score [4] was 1.17, the PBM binding z-score [5] was 4.1 and the PBM binding z-score [6] was 2.17. It also gave a PBM binding z-score [7] of 3.67, a PBM binding z-score [8] of 3.62 and a PBM binding z-score [9] of 3.42. It also gave a PBM binding z-score [10] of 1.52, a PBM binding z-score [11] of 2.15 and a PBM binding z-score [12] of 0.73. For the same sequence, the PBM binding z-score [13] was 0.867, the PBM binding z-score [14] was 6.1 and the PBM binding z-score [15] was 5.15. It also gave a PBM binding z-score [16] of 2.64, a PBM binding z-score [17] of 5.11 and a PBM binding z-score [18] of 2.71. It also gave a PBM binding z-score [19] of 3.83.

For ACTAGTTGGTCAGCTGAGGTCACACAAAATTCGG, the PBM binding z-score [1] was 4.18, the PBM binding z-score [2] was 3.22 and the PBM binding z-score [3] was 2.26. For the same sequence, the PBM binding z-score [4] was 0.719, the PBM binding z-score [5] was 3.85 and the PBM binding z-score [6] was 1.45. For the same sequence, the PBM binding z-score [7] was 2.46, the PBM binding z-score [8] was 0.399 and the PBM binding z-score [9] was 1.64. It also gave a PBM binding z-score [10] of 1.6, a PBM binding z-score [11] of 2.89 and a PBM binding z-score [12] of 0.792. The PBM binding z-score [13] was 0.409, the PBM binding z-score [14] was 3.4 and the PBM binding z-score [15] was 5.63. For the same sequence, the PBM binding z-score [16] was 2.18, the PBM binding z-score [17] was 4.78 and the PBM binding z-score [18] was 1.17. The PBM binding z-score [19] was 3.87.

Work on CGTCCAAGGGCAATGCTAGGTCAGTGAAAGCATT yielded a PBM binding z-score [1] of 0.683, a PBM binding z-score [2] of 2.37 and a PBM binding z-score [3] of 0.414. It also gave a PBM binding z-score [4] of -1.33, a PBM binding z-score [5] of 0.934 and a PBM binding z-score [6] of -0.00472. For the same sequence, the PBM binding z-score [7] was 0.084, the PBM binding z-score [8] was -0.775 and the PBM binding z-score [9] was -0.291. For the same sequence, the PBM binding z-score [10] was 0.816, the PBM binding z-score [11] was 0.945 and the PBM binding z-score [12] was -1.98. It also gave a PBM binding z-score [13] of -1.04, a PBM binding z-score [14] of 1.08 and a PBM binding z-score [15] of 1.04. For the same sequence, the PBM binding z-score [16] was -0.135, the PBM binding z-score [17] was 1.55 and the PBM binding z-score [18] was -0.607. The PBM binding z-score [19] was 3.1.

For GATACAGGGTCAAGGCCAGAGTACGCGTATTGAT, the PBM binding z-score [1] was 6.67, the PBM binding z-score [2] was 4.16 and the PBM binding z-score [3] was 0.173. It also gave a PBM binding z-score [4] of -0.282, a PBM binding z-score [5] of 5.44 and a PBM binding z-score [6] of 5.85. It also gave a PBM binding z-score [7] of 5.43, a PBM binding z-score [8] of 2.04 and a PBM binding z-score [9] of 4.11. The PBM binding z-score [10] was 2.82, the PBM binding z-score [11] was 3.95 and the PBM binding z-score [12] was 1.08. The PBM binding z-score [13] was 0.22, the PBM binding z-score [14] was 1.95 and the PBM binding z-score [15] was 3.88. For the same sequence, the PBM binding z-score [16] was 0.227, the PBM binding z-score [17] was 4.46 and the PBM binding z-score [18] was 0.587. The PBM binding z-score [19] was 4.44.

ACTCGGAGGACAAAGGTGAGAGCTACGCCAGTGA showed a PBM binding z-score [1] of 0.567, a PBM binding z-score [2] of 0.58 and a PBM binding z-score [3] of -0.14. For the same sequence, the PBM binding z-score [4] was -0.434, the PBM binding z-score [5] was 2.81 and the PBM binding z-score [6] was 4.53. The PBM binding z-score [7] was 5.16, the PBM binding z-score [8] was 3.49 and the PBM binding z-score [9] was 5.42. For the same sequence, the PBM binding z-score [10] was 0.595, the PBM binding z-score [11] was 2.19 and the PBM binding z-score [12] was -0.781. It also gave a PBM binding z-score [13] of -0.86, a PBM binding z-score [14] of 0.6 and a PBM binding z-score [15] of 0.477. The PBM binding z-score [16] was -0.385, the PBM binding z-score [17] was 1.24 and the PBM binding z-score [18] was -0.258. For the same sequence, the PBM binding z-score [19] was 2.37.

Sequence CATAGTTGGTCAAGGTCACACACGCTATAGGTAC has a PBM binding z-score [1] of 4.26, a PBM binding z-score [2] of 4.07 and a PBM binding z-score [3] of 1.83. For the same sequence, the PBM binding z-score [4] was 1.1, the PBM binding z-score [5] was 4.12 and the PBM binding z-score [6] was 3.78. It also gave a PBM binding z-score [7] of 3.92, a PBM binding z-score [8] of 1.88 and a PBM binding z-score [9] of 3.28. It also gave a PBM binding z-score [10] of 1.92, a PBM binding z-score [11] of 3.93 and a PBM binding z-score [12] of 1.23. For the same sequence, the PBM binding z-score [13] was 1.92, the PBM binding z-score [14] was 3.69 and the PBM binding z-score [15] was 4.35. The PBM binding z-score [16] was 2.19, the PBM binding z-score [17] was 4.44 and the PBM binding z-score [18] was 1.85. It also gave a PBM binding z-score [19] of 4.04.

TCTAGTTGGTCACGGGGGTCACACACGACGGGTA was tested, and the PBM binding z-score [1] was 5.12, the PBM binding z-score [2] was 4.95 and the PBM binding z-score [3] was 2.06. For the same sequence, the PBM binding z-score [4] was 9.37, the PBM binding z-score [5] was 5.15 and the PBM binding z-score [6] was 5.57. The PBM binding z-score [7] was 6.09, the PBM binding z-score [8] was 4.82 and the PBM binding z-score [9] was 5.65. The PBM binding z-score [10] was 3.49, the PBM binding z-score [11] was 5.43 and the PBM binding z-score [12] was 6.78. The PBM binding z-score [13] was 6.87, the PBM binding z-score [14] was 4.67 and the PBM binding z-score [15] was 5.72. For the same sequence, the PBM binding z-score [16] was 2.32, the PBM binding z-score [17] was 6.59 and the PBM binding z-score [18] was 2. The PBM binding z-score [19] was 4.07.
